Screening data deposited in PubChem by National Center for Advancing Translational Sciences (NCATS).
VACV Venus inh: qHTS for Stage-Specific Inhibitors of Vaccinia Orthopoxvirus: Venus Reporter Primary qHTS. Vaccinia virus Venus reporter expression, fluorescence. Potency, µM (titrated, usually from 36.5 µM), without a hit: at the highest dose activity change, negative = inhibition, actives largely listed as inhibitors. 330,000 tested, 0.46% active. AID 720580, 2013; calls by dose curve; tested in A549 cells; also: potency is read from the fitted curve at half-maximal effect; nearly all actives have a fitted effect of over 30% in size
Vaccinia mCherry: qHTS for Stage-Specific Inhibitors of Vaccinia Orthopoxvirus: mCherry Reporter Primary qHTS; Vaccinia virus mCherry reporter infection, fluorescence; Potency, µM (series often up to 36.5 µM), for inactives: at the highest dose activity change, negative = inhibition, usual class: inhibitors; 310,000 tested, 0.63% active; calls by dose curve; tested in A549 cells; also: potency is read from the fitted curve at half-maximal effect; nearly all actives have a fitted effect of over 35% in size
HCV inhibitor: qHTS Assay for Inhibitors of Hepatitis C Virus (HCV). Huh7.5.1 HCVcc-Cre infection, luciferase reporter, 44 h. Potency, µM (top dose mostly 41.8 µM), without a hit: at the highest dose activity change, negative = inhibition, usual class: inhibitors. 340,000 tested, 3.4% active; active = well fitted inhibition curve with a large enough effect; inconclusive = small, poorly fitted or top-dose-only effect, or another doubt; inactive = no such curve, though single readings can be large or run the other way; also: potency is read from the fitted curve at half-maximal effect
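Cells seeded at 1,000/well and cultured 4 h, then compounds added followed by HCVcc-Cre virus (~0.5 moi). After 44 h further culture, luciferase substrate was added, plates held 15 min at room temperature, and luminescence read for 15 sec.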
HCMV inh: qHTS Assay for inhibitors of the human cytomegalovirus (HCMV) | HFF cells, HCMV-luciferase reporter, 72 h; hits give low values | activity change, negative = inhibition, % at 57.5 µM | 410,000 tested, 4.5% active; in the data active = activity change below about -60%; inconclusive = no clear call, values can overlap the other calls; inactive = above about -39%
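HFF cells seeded 16 h at 37C, treated with compounds, infected with luciferase-reporter HCMV at MOI 1 PFU/cell; luciferase read at 72 h post infection, normalized to buffer-only and Salinomycin controls.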
FMDV antiviral: High Throughput Screening for Foot and Mouth Disease Virus Antivirals | 410,000 tested, 1.2% active | Potency, µM (series often up to 57.9 µM), for inactives: at the highest dose activity change, negative = inhibition, usual class: inhibitors | FMDV antiviral cell-based qHTS; calls by dose curve; tested in HEK293T cells; also: read-out not given here; potency is read from the fitted curve at half-maximal effect; nearly all actives have a fitted effect of over 45% in size
* = called active by the depositor; [ ] = dose if it differs, or a comment. Shown are actives, neighbours in structure and some others; about 7.3% of the full set was active somewhere. % is scaled to controls: 0 for no effect and ±100 for the full control effect.

`COc1ccc(CNC(=O)CCc2c(C)nc3cc(-c4ccc(OC)cc4OC)nn3c2C)cc1` gave VACV Venus inh -10%, Vaccinia mCherry -11%, HCMV inh -7 and FMDV antiviral 2%.
`CCn1c2ccccc2c2nc3cc(S(=O)(=O)N4CCOCC4)ccc3nc21` gave VACV Venus inh inconclusive, Vaccinia mCherry inconclusive, HCV inhibitor 10µM* and FMDV antiviral -26%.
For O=C(Nc1ccc(CN2CCOCC2)cc1)c1ccc(Br)o1 the results were HCV inhibitor 12%, HCMV inh 67 and FMDV antiviral 33%.
Screening COCCCNC(=O)c1cc(-c2cccnc2)nc2ccccc12 returned VACV Venus inh -9%, Vaccinia mCherry -13%, HCV inhibitor 4%, HCMV inh 19 and FMDV antiviral -1%.
O=C(c1ccc([N+](=O)[O-])s1)N1CCc2ccccc21 was read as VACV Venus inh 2%, Vaccinia mCherry 8%, HCV inhibitor inconclusive, HCMV inh 22 and FMDV antiviral 9%.
Cc1cc(NC(=O)c2cc(-c3cccc(OCC(C)C)c3)nc3ccccc23)no1 was read as HCV inhibitor 13µM*, HCMV inh -5 and FMDV antiviral 0%.
Screening CC(=O)c1ccc(-c2cc(F)cc3c2OC(CNC(=O)Cc2cn4ccsc4n2)C3)s1 (configuration not stated) returned VACV Venus inh 3%, Vaccinia mCherry -14% and FMDV antiviral 7%.
For CCC(Sc1ccc2nnc(-c3ccc(F)cc3)n2n1)C(=O)OC (configuration not stated) the results were HCV inhibitor -3%, HCMV inh -93* and FMDV antiviral 0%.
`COc1ccccc1NC(=O)Cn1cc(S(=O)(=O)Cc2ccccc2)c2ccccc21` gave VACV Venus inh -7%, Vaccinia mCherry -17%, HCMV inh 0 and FMDV antiviral -17%.
For CCN1CCN(CCc2nc3cc(NC(=O)COc4ccccc4)ccc3n2C)CC1 the results were VACV Venus inh -3%, Vaccinia mCherry inactive, HCV inhibitor -4%, HCMV inh -21 and FMDV antiviral 3%.
CCC[C@H]1[C@@H](NS(=O)(=O)c2ccccc2C)CC[C@@]23CCCN2C(=O)CCC[C@@H]13 was read as HCMV inh -26.
Screening CCCCn1cc(S(=O)(=O)c2ccccc2)c(=O)c2cc(F)c(N3CCC(C)CC3)cc21 returned VACV Venus inh -11%, Vaccinia mCherry -11%, HCMV inh 3 and FMDV antiviral -16%.
For COC(=O)c1ccc(Cl)c(NC(=O)Cc2ccccc2[N+](=O)[O-])c1 the results were VACV Venus inh 0%, Vaccinia mCherry -12%, HCV inhibitor 14%, HCMV inh -72* and FMDV antiviral -2%.
Cc1cc(C)c(-n2c(SCCS(=O)(=O)c3ccc(F)cc3)n[nH]c2=O)c(C)c1 was read as VACV Venus inh 2.8µM*, Vaccinia mCherry 2µM*, HCV inhibitor -15%, HCMV inh -24 and FMDV antiviral -25%.
COCCNC(=O)c1c(C)oc2nc(C)nc(N3CCOCC3)c12 was read as VACV Venus inh -3%, Vaccinia mCherry inactive, HCMV inh -19 and FMDV antiviral 5%.
Screening CCCCCCCCC(c1nc2ccccc2[nH]1)N1CCN=C1c1cc2ccccc2[nH]1 (configuration not stated) returned VACV Venus inh inconclusive, Vaccinia mCherry inconclusive, HCMV inh -103* and FMDV antiviral -22%.
Screening O=C(N/N=C\c1c(O)ccc2ccccc12)c1ccc(S(=O)(=O)N2CCCCC2)cc1 returned VACV Venus inh 0%, Vaccinia mCherry -9%, HCV inhibitor 5µM*, HCMV inh -103* and FMDV antiviral -12%.
For O=S1(=O)c2ccc(Br)cc2OCCC2CCCCN21 (configuration not stated) the results were HCMV inh -25.
For CC1CN(S(=O)(=O)c2ccc(C(=O)Nc3nnc(-c4ccc5c(c4)CCCC5)o3)cc2)CC(C)O1 (configuration not stated) the results were VACV Venus inh inconclusive, Vaccinia mCherry 8.9µM*, HCV inhibitor -14%, HCMV inh -13 and FMDV antiviral -28%.
For O=C(COc1ccc(Cl)cc1)NNC(=O)c1ccccn1 the results were VACV Venus inh -11%, Vaccinia mCherry -14%, HCV inhibitor 1%, HCMV inh 16 and FMDV antiviral -6%.
For COc1ccc2[nH]c3c(c2c1)CCN(C(=O)c1cccc(Cl)c1)C3c1ccc(F)cc1 (configuration not stated) the results were VACV Venus inh 4%, Vaccinia mCherry inconclusive, HCMV inh -73* and FMDV antiviral -15%.
Screening Cc1ccc2c(c1)c(=O)c1ccccc1n2CCCC(=O)Nc1cc(Cl)ccc1C returned VACV Venus inh -14%, Vaccinia mCherry -20%, HCMV inh 16 and FMDV antiviral -24%.
`Cc1ccc(SCC(=O)NCC2CCCO2)cc1` (configuration not stated) gave HCV inhibitor 17%, HCMV inh -93* and FMDV antiviral 16%.
Screening O=C(COc1ccc(F)cc1Cl)Nc1cc(S(=O)(=O)N2CCOCC2)ccc1N1CCCCC1 returned VACV Venus inh -17%, Vaccinia mCherry -8%, HCV inhibitor inconclusive, HCMV inh -20 and FMDV antiviral -12%.
`CC(C)(C)NC(=O)C(c1c[nH]c2ccccc12)N(C(=O)Cn1nnc(-c2ccc(Cl)cc2)n1)c1ccccc1F` (configuration not stated) gave VACV Venus inh inconclusive, Vaccinia mCherry -15%, HCV inhibitor 10µM*, HCMV inh inconclusive and FMDV antiviral -12%.
O=C(c1cccc2ccccc12)N1CCN(S(=O)(=O)c2ccccc2)CC1 was read as VACV Venus inh -7% and Vaccinia mCherry -3%.
`COc1ccc(-n2c(COc3ccc(C)cc3)nnc2SCc2ccc(C#N)cc2)cc1` gave HCV inhibitor 22µM*, HCMV inh -13 and FMDV antiviral -25%.
`Cc1cc(C)c2nc(NC(=O)c3ccc4c(=O)n5c(nc4c3)CCCCC5)sc2c1` gave VACV Venus inh -22%, Vaccinia mCherry inactive, HCV inhibitor inconclusive, HCMV inh -72* and FMDV antiviral -26%.
For COc1ccc(-c2cc(C(F)(F)F)nc(SCC(=O)NCC(C)C)n2)cc1OC the results were VACV Venus inh -7%[7.34 µM], Vaccinia mCherry inactive[7.34 µM], HCMV inh -7 and FMDV antiviral -17%.
Screening CCC(C)[C@H]1CNC(=S)N1CCC12CC3CC(CC(C3)C1)C2 (some centres not stated) returned VACV Venus inh -19%, Vaccinia mCherry -1%, HCV inhibitor 15%, HCMV inh -79* and FMDV antiviral 13%.
